Source: PubChem BioAssay
An excerpt weighted towards active compounds, which were near 2.6% of everything screened.
PABP1 MLLE inh = blocks PAM2 peptide binding to the PABP1 MLLE domain. P11940. GST-MLLE / FITC-PAM2 fluorescence polarization. inhibition, % at 20 µM. 0.36% of 360,000 active. AID 588489; in the data active = inhibition above about 35%, passing the limit was not always enough;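 also: plate controls were DMSO wells with GST-MLLE for no effect and wells lacking GST-MLLE protein for full effect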
eIF4H FP inh = inhibitors of RNA binding by human eIF4H; 0.94% of 290,000 active; eIF4H fluorescence polarization binding assay; inhibition, % at 35 µM; Q15056;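 also: calls also rest on retests at 20 µM and on dose response follow-up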
PHOSPHO1 inh = inhibitors of human PHOSPHO1 phosphatase; 1.1% of 290,000 active; recombinant PHOSPHO1, absorbance phosphatase assay; inhibition, % at 13.3 µM; in the data active = inhibition above about 60%
Target sequence (Q8TCT1 whole entry, looked up): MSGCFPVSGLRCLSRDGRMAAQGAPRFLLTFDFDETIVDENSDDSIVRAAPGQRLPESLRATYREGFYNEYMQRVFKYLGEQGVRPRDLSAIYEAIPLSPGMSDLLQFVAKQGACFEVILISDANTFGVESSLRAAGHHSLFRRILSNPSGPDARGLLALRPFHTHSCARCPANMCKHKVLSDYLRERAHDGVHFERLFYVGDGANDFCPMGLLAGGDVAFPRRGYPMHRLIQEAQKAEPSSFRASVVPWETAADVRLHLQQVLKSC
PABP polyA inh = blocks human PABP binding to poly(A) RNA; P11940; 1% of 290,000 active; calls only at 35 µM; fluorescence polarization; AID 2014;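 also: calls also rest on retests at 20 µM and on dose response follow-up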
APOBEC3G inh = inhibitors of human APOBEC3G DNA deaminase. Q9HC16. recombinant A3G, ssDNA deamination FAM/TAMRA fluorescence. inhibition, % at 20 µM. 0.28% of 330,000 active. AID 493012;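 active = inhibition of at least 40% at 20 µM, with no more than 30% in the related APOBEC3A deaminase screen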;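 also: plate controls were DMSO wells with A3G for no effect and wells lacking A3G enzyme for full effect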
APOBEC3A inh = blocks human APOBEC3A ssDNA deamination; P31941; recombinant A3A, FAM/TAMRA ssDNA deamination fluorescence; inhibition, % at 20 µM; 0.41% of 330,000 active;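 active = at least 40% inhibition at 20 µM here, with at most 30% in a related deaminase screen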;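 also: plate controls were A3A with DMSO for no effect and wells lacking A3A enzyme for full effect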
Target sequence (P31941 whole entry, looked up): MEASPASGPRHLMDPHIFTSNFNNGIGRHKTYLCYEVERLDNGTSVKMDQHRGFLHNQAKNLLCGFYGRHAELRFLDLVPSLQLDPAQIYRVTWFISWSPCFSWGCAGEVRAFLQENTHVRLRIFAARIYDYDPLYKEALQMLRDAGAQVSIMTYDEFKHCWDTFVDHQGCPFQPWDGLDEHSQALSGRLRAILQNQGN
A3A conf = APOBEC3A (human) deaminase inhibition, confirmed; inhibition, % at 20 µM; AID 493151; shares compounds with APOBEC3A inh; recombinant A3A, ssDNA deaminase UDG fluorescence assay; 63% of 1,400 active;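 active = inhibition reaching a set limit, 80% of the first screen's cutoff, at 20 µM in any replicate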;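 also: plate controls were DMSO wells with A3A for no effect and wells lacking A3A enzyme for full effect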
UDG ctr A3A = inhibits UDG, flagging false APOBEC3A inhibitors; 1,000 tested, under 10 active; inhibition, % at 20 µM; shares compounds with APOBEC3A inh; UDG counterscreen, FAM/TAMRA uracil oligo fluorescence
The depositor's hits bear a star. Unless noted, no rule for the calls is given here.

What do the screens show for `O=C(O)C1Nc2ccc(OC(F)(F)F)cc2C2C=CCC12` (stereo not given)?
APOBEC3G inh: 73.5; APOBEC3A inh: 93.4

Results for O=C(COC(=O)C1CCN(S(=O)(=O)c2cc([N+](=O)[O-])ccc2Cl)CC1)Nc1ncc(Cl)cc1Cl ?
PABP1 MLLE inh: -12.4; eIF4H FP inh: 69.7*; PHOSPHO1 inh: -71.0; PABP polyA inh: active; APOBEC3G inh: 21.1; APOBEC3A inh: 50.9*; A3A conf: 50.2*; UDG ctr A3A: -3.0

How did CCc1n[nH]c(=S)n1/N=C/c1cc(Br)c(O)c(OC)c1 do in these assays?
PABP1 MLLE inh: 18.4; eIF4H FP inh: -3.6; PHOSPHO1 inh: 50.3; PABP polyA inh: inactive; APOBEC3G inh: 33.5; APOBEC3A inh: 4.4

What do the screens show for `CCN(CC)CC(C)(C)C(=O)/C=C/c1ccc(/C=C/C(=O)C(C)(C)CN(CC)CC)cc1`?
PABP1 MLLE inh: 13.7

How did CC[N+]1(CC(O)COC2CC(C)CC(C)(C)C2)CCOCC1 (stereo not given) do in these assays?
PABP1 MLLE inh: -114.3; eIF4H FP inh: -1.7; PHOSPHO1 inh: -30.7; PABP polyA inh: active; APOBEC3G inh: 23.7; APOBEC3A inh: 43.2*; A3A conf: 75.0*; UDG ctr A3A: -4.0

What do the screens show for `COc1ccc(CCC(=O)NNC(=O)c2ccc(OC)cc2)cc1`?
PABP1 MLLE inh: -22.9; eIF4H FP inh: -2.3; PHOSPHO1 inh: 39.1; PABP polyA inh: inactive; APOBEC3G inh: 2.7; APOBEC3A inh: -1.5

Results for C#Cc1ccc([C@@H]2C=C(C(=O)NCc3ccccc3)O[C@H](OCCCCO)C2)cc1 ?
PABP1 MLLE inh: -15.2; APOBEC3G inh: -4.9; APOBEC3A inh: -4.8

Results for CN1CCC(N(C)S(=O)(=O)c2ccc(NC(=O)COc3ccc([N+](=O)[O-])cc3)cc2)CC1 ?
PABP1 MLLE inh: -122.4; APOBEC3G inh: 8.8; APOBEC3A inh: 49.8*; A3A conf: 51.6*; UDG ctr A3A: -1.2

How did COC(=O)C1=C(C)N(Cc2ccccc2)C(=NCCCCO)N[C@H]1c1cccc(C(F)(F)F)c1 do in these assays?
PABP1 MLLE inh: -129.3; APOBEC3G inh: 9.3; APOBEC3A inh: 44.1*; A3A conf: 56.9*; UDG ctr A3A: -1.4

Results for C[C@H](NC(=O)c1ccccc1)C(=O)OCC(=O)Nc1ccc(Cl)cn1 ?
PABP1 MLLE inh: 5.1

How did COc1ccc(NC(=O)CN(C)CC(=O)N(C)C2(C#N)CCC(C)CC2)cc1 (stereo not given) do in these assays?
PABP1 MLLE inh: -60.6; APOBEC3G inh: 8.7; APOBEC3A inh: 43.7*; A3A conf: 33.0*; UDG ctr A3A: 2.6

How did O=C(O)COc1ccc(/C=N/NC(=O)C2CCCN2S(=O)(=O)c2ccc(Cl)cc2)cc1 (stereo not given) do in these assays?
PABP1 MLLE inh: -92.0; eIF4H FP inh: -7.7; PHOSPHO1 inh: 57.5; PABP polyA inh: inactive; APOBEC3G inh: 3.6; APOBEC3A inh: 51.1*; A3A conf: 13.1

What do the screens show for `COc1ccc(NC(=O)CSc2nc3ccsc3c(=O)n2Cc2ccccn2)c(OC)c1`?
PABP1 MLLE inh: 20.8; eIF4H FP inh: 2.9; PHOSPHO1 inh: -9.7; PABP polyA inh: inactive; APOBEC3G inh: -3.0; APOBEC3A inh: 42.6*; A3A conf: 6.3; UDG ctr A3A: 0.1

Results for C[N+]1(CC(O)COCC2COc3ccccc3O2)CCOCC1 (stereo not given) ?
PABP1 MLLE inh: -101.2; eIF4H FP inh: -6.8; PHOSPHO1 inh: -4.0; PABP polyA inh: inactive; APOBEC3G inh: 12.2; APOBEC3A inh: 86.1*; A3A conf: 46.2*

Results for CC1=CC(C)C(C[N+]2(C)CCCCC2)C(C)C1 (stereo not given) ?
PABP1 MLLE inh: -117.7; eIF4H FP inh: 8.7; PHOSPHO1 inh: 20.8; PABP polyA inh: active; APOBEC3G inh: 13.3; APOBEC3A inh: 57.7*; A3A conf: 56.0*; UDG ctr A3A: -3.2

Results for O=C(O)CCc1ccc(-c2cccs2)n1CCc1ccccc1 ?
PABP1 MLLE inh: 2.0; eIF4H FP inh: 11.7; PHOSPHO1 inh: 10.9; PABP polyA inh: inactive; APOBEC3G inh: -3.2; APOBEC3A inh: -0.4

How did CCOC(=O)c1[nH]ncc1CN1CCc2ccc(NC(=O)C3CCCO3)cc2C1 (stereo not given) do in these assays?
PABP1 MLLE inh: -8.6; eIF4H FP inh: -3.8; PHOSPHO1 inh: -9.1; PABP polyA inh: inactive; APOBEC3G inh: -7.5; APOBEC3A inh: 53.6*; A3A conf: -6.5; UDG ctr A3A: -3.0

What do the screens show for `COC(=O)C1CCN(C2CN(Cc3ccccc3)S(=O)(=O)C2)CC1` (stereo not given)?
PABP1 MLLE inh: -7.8

Results for COc1ccc(CCNC(=O)Cc2c(Cl)cccc2Cl)cc1 ?
PABP1 MLLE inh: -87.6; eIF4H FP inh: -2.1; PHOSPHO1 inh: -2.1; PABP polyA inh: inactive; APOBEC3G inh: 3.1; APOBEC3A inh: 43.7*; A3A conf: 6.9

How did COC(=O)CCCCCCCCC(O)C[N+]1(C)CCOCC1 (stereo not given) do in these assays?
PABP1 MLLE inh: -103.7; PHOSPHO1 inh: 37.1; APOBEC3G inh: 23.1; APOBEC3A inh: 53.2*; A3A conf: 77.6*; UDG ctr A3A: -2.8

What do the screens show for `CCN1C(=NCCCOC(C)C)N[C@@H](c2ccccc2)[C@H](C(=O)OC)[C@H]1C`?
PABP1 MLLE inh: -118.8; APOBEC3G inh: 13.7; APOBEC3A inh: 43.7*; A3A conf: 60.6*; UDG ctr A3A: -2.0

Results for COC(=O)C1=C(C)N(Cc2ccccc2)C(=NCc2ccc(OC)cc2)N[C@H]1c1ccccc1 ?
PABP1 MLLE inh: -117.4; APOBEC3G inh: 10.6; APOBEC3A inh: 44.6*; A3A conf: 58.6*; UDG ctr A3A: -2.4

Results for O=[N+]([O-])c1c(NCCCO)cc(Sc2nc3ccccc3s2)c2nonc12 ?
PABP1 MLLE inh: 22.9; eIF4H FP inh: 4.9; PHOSPHO1 inh: -99.8; PABP polyA inh: inactive; APOBEC3G inh: 20.8; APOBEC3A inh: -5.2

What do the screens show for `CCC(C)Sc1nnc(Cc2cc(=O)[nH]c(=O)[nH]2)n1-c1ccc(OC)cc1` (stereo not given)?
PABP1 MLLE inh: -9.2; eIF4H FP inh: 5.7; PHOSPHO1 inh: 2.1; PABP polyA inh: inactive; APOBEC3G inh: -3.8; APOBEC3A inh: 63.3*; A3A conf: -1.6; UDG ctr A3A: -2.1

What do the screens show for `CCOc1cc(N2CCOCC2)c(OCC)cc1NS(=O)(=O)c1ccc(Cl)s1`?
PABP1 MLLE inh: 15.6; eIF4H FP inh: 97.4*; PHOSPHO1 inh: 36.5; PABP polyA inh: inactive; APOBEC3G inh: 9.4; APOBEC3A inh: 59.6*; A3A conf: 21.4

Results for NC(=O)c1c(NC(=O)CSc2nnc(-c3ccco3)n2-c2ccccc2)sc2c1CCC2 ?
PABP1 MLLE inh: -8.6; eIF4H FP inh: 86.7*; PHOSPHO1 inh: 81.6*; PABP polyA inh: active; APOBEC3G inh: 28.7; APOBEC3A inh: 41.4*; A3A conf: 45.7*; UDG ctr A3A: -3.6
